Results filed as inconclusive are left out. The source holds several records for some structures; these can differ, active in one and inactive in another. Active and inactive are the calls of the source. Unless noted, calls follow the shape of the dose curve; as a rule, active = well fitted curve in the direction sought with a large enough effect; inconclusive = small, poorly fitted or top-dose-only effect, or another doubt; inactive = no such curve, though single readings can be large; an effect the other way counts as inactive or inconclusive.
Assays:
[1] = target: DNA polymerase III PolC-type (Bacillus subtilis (strain 168)) (UniProt P13267); assay: qHTS Validation Assay for the Inhibitors of DNA Replication in Gram-Positive Bacteria (AID 485295); also: potency is read from the fitted curve at half-maximal effect
How it was run: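 First, compound is mixed with the reconstituted replication complex and held at room temperature. Next, circular single-stranded M13Gori with nucleotides starts synthesis. Finally, PicoGreen in EDTA halts the reaction and stains double-stranded product for fluorescence reading.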

[2] = target: Tumor susceptibility gene 101 protein (Homo sapiens) (UniProt Q99816); assay: qHTS Validation Assay for Iinhibitors of HIV-1 Budding by Blocking the Interaction of PTAP/TSG101 (AID 485342; calls by dose curve)
How it was run: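 Binding of a FITC-tagged PTAP-motif peptide (50 nM) to the Tsg101 binding domain (10 uM) is monitored by fluorescence polarization. Compounds are pin-delivered before peptide addition, and incubation runs 20 min at room temperature.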

[3] = qHTS Validation Assay to Find Inhibitors of Chronic Active B-Cell Receptor Signaling (AID 485345; active = well fitted curve in the direction sought with a large enough effect in the main read-out, with a control signal flat, not every such curve was filed as active)
How it was run: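 TMD8 ABC-DLBCL cells with dox-inducible green luciferase–IκBα fusion and red native luciferase; compounds 46 uM–3 nM, 4 h at 37C with doxycycline in 0.5% FBS IMDM. Green/red ratio normalized to basal and 10 uM MG-132.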

[4] = target: Beta-2 adrenergic receptor (Homo sapiens) (UniProt P07550); assay: qHTS validation assay of beta-arrestin-biased ligands of beta2-adrenergic receptor (AID 485366)
How it was run: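 Values derive from curve-fitted %Activity of a luminescent beta-arrestin recruitment reporter; compounds tested up to 46 microM on Tango cells for 18 hr at 37 degrees C, 5% CO2.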

[5] = Quantitative high throughput screen for delayed death inhibitors of the malarial parasite plastid, 96 hour incubation (AID 488745); also: nearly all actives have a fitted effect of over 70% in size; also: potency is read from the fitted curve at half-maximal effect
How it was run: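 P. falciparum carrying an integrated firefly luciferase reporter, grown in erythrocytes (2% hematocrit, 0.1% parasitemia final) in RPMI 1640/0.5% Albumax, was exposed to compound for 96 h (two generations) at 37 C, 5% CO2. Luminescence decrease indicated growth inhibition.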

[6] = Quantitative high throughput screen for delayed death inhibitors of the malarial parasite plastid, 48 hour incubation (AID 488752); also: nearly all actives have a fitted effect of over 65% in size; also: potency is read from the fitted curve at half-maximal effect
How it was run: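 Erythrocytes infected with P. falciparum carrying an integrated firefly luciferase reporter (2% hematocrit, 0.1% parasitemia final) were exposed to compounds in RPMI 1640/0.5% Albumax for 48 h at 37 C, 5% CO2. Growth inhibition was scored as reduced luminescence.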

[7] = target: Thioredoxin reductase 1, cytoplasmic (Rattus norvegicus) (UniProt O89049); assay: qHTS Assay for Substrates of Mammalian Selenoprotein Thioredoxin Reductase 1 (TrxR1) (AID 488772);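 also: NADPH fluorescence in the first read after selenite addition and not the 8 min delta; series mostly up to about 57 µM; a drop in NADPH fluorescence below the no-compound background marks a TrxR1 substrate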
How it was run: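 Quantitative HTS in Tris-HCl buffer at pH 7.5 with EDTA and Tween-20, using rat TrxR1, 400 uM NADPH and 400 uM selenite (final). A fall in initial NADPH fluorescence relative to background marked substrate behaviour.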

[8] = target: Thioredoxin reductase 1, cytoplasmic (Rattus norvegicus) (UniProt O89049); assay: qHTS Assay for Inhibitors of Mammalian Selenoprotein Thioredoxin Reductase 1 (TrxR1) (AID 488773); conditions: Potency: inhibition;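 also: drop in NADPH fluorescence over an 8 min run after selenite addition; series mostly up to about 57 µM; nearly all actives have a fitted effect of over 40% in size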
How it was run: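 Steps: enzyme (90 nM) plus NADPH (400 uM final), 5 min at ~22 deg C; compound added, 15 min; selenite (400 uM final) added; fluorescence followed for 8 min. Concentration-response curves derived from the normalized delta values.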

[9] = target: Flap endonuclease 1 (Homo sapiens) (UniProt P39748); assay: qHTS Validation Assay for the Inhibitors of Human Flap endonuclease 1 (FEN1) (AID 488816); also: potency is read from the fitted curve at half-maximal effect
How it was run: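 FEN1, dispensed as a 10 nM reagent, was preincubated with pin-transferred compounds for 15 min at room temperature before substrate was added (50 nM final). Plates were read at 0 and 15 min, and a four-parameter Hill equation was fitted to the concentration-response data.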

[10] = target: Chromobox protein homolog 1 (Homo sapiens) (UniProt P83916); assay: qHTS Validation Assay for Inhibitors of HP1-beta Chromodomain Interactions with Methylated Histone Tails (AID 488953); also: nearly all actives have a fitted effect of over 50% in size; also: potency is read from the fitted curve at half-maximal effect
How it was run: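 HP1-beta (50 nM) was preincubated 30 min at room temperature with biotinylated H3(1-18)K9me3 peptide (50 nM) in PBS pH 7.4, 0.01% Tween-20, then with compounds 30 min. AlphaScreen signal was read after streptavidin donor/nickel chelate acceptor beads (10 ug/mL final).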

[11] = target: Methanococcus maripaludis chaperonin (MmCpn) (UniProt Q6LX38); assay: High-Throughput Screening for Modulators of Cytosolic Chaperonin Activity: MmCpn Primary Screen (AID 488978);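 also: 50 nM MmCpn enzyme hydrolysing 30 µM ATP at 37 °C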
How it was run: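 Steps: chaperonin 50 nM final; add compound, 5 min RT; start with ATP, 30 uM final; hold 10 min at 37C; add ADP Transcreener HTRF reagent, 5 min; read ex 320, em 590 and 665 nm.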

[12] = target: Transient receptor potential cation channel subfamily V member 1 (Homo sapiens) (UniProt Q8NER1); assay: HTS Assay for Compounds that Act as Enhancers of the Vanilloid Receptor 1 (AID 488979)
How it was run: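 TRPV1-expressing cells loaded with Fluo-8 calcium dye; compounds added and calcium influx read kinetically for 3 min (agonist phase), then capsaicin at EC20 added and read 2 min more for enhancement. Fluorescence ex 480/em 520 nm.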

[13] = target: Thyrotropin receptor (Homo sapiens) (UniProt P16473); assay: qHTS Assay for Antagonists of the Thyroid Stimulating Hormone Receptor (AID 488980); also: series mostly up to about 58 µM
How it was run: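 Readout is cAMP by HTRF competition between cellular cAMP and cAMP-d2 for a cryptate-labelled antibody. Antagonism was assessed in TSHR-transfected HEK293 cells stimulated with 4 nM TSH (EC80, final) in the presence of RO 20-1724.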

[14] = target: D(1A) dopamine receptor (Homo sapiens) (UniProt P21728); assay: HTS Assay for Allosteric Agonists of the Human D1 Dopamine Receptor: Primary Screen for Agonists (AID 488981); also: potency is read from the fitted curve at half-maximal effect
How it was run: (§1)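 Tetracycline-induced HEK293 T-REx cells force-coupled to calcium signalling were incubated overnight at 30 C and dye-loaded at room temperature. Calcium flux over 180 s after compound addition flagged agonists; a further 180 s read after EC20 dopamine flagged potentiators.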

[15] = target: D(1A) dopamine receptor (Homo sapiens) (UniProt P21728); assay: HTS Assay for Allosteric Agonists of the Human D1 Dopamine Receptor: Primary Screen for Antagonists (AID 488983);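 also: calcium flux response to an EC80 dopamine challenge measured with no-wash dye; nearly all actives have a fitted effect of over 65% in size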; also: potency is read from the fitted curve at half-maximal effect
How it was run: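 Tetracycline-induced HEK293 T-REx cells expressing force-coupled D1 were plated overnight at 30 C, dye-loaded for calcium, and read kinetically. Compounds were pinned in, then an EC80 dopamine challenge followed after 180 s to reveal antagonism.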

[16] = target: ATP-dependent 6-phosphofructokinase (Trypanosoma brucei brucei) (UniProt O15648); assay: qHTS Assay to Find Inhibitors of T. brucei phosphofructokinase: hit validation (AID 492961);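 also: luminescence reports ADP formed as PFK phosphorylates fructose-6-phosphate with ATP; series mostly up to about 51 µM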
How it was run: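 Reaction: 0.1 M triethanolamine pH 8.0, 5 mM MgCl2, F6P 0.5 mM, ATP 0.1 mM, PFK 1.25 nM, 45 min RT. Read-out: ADP-Glo luminescence. Analysis: concentration-response fits, classed by r2 and efficacy.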

[17] = Validation screen for small molecules that induce genotoxicity in human embryonic kidney (HEK293T) cells expressing luciferase-tagged ELG1 (AID 493106)
How it was run: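 HEK293T cells expressing luciferase-tagged ELG1 were exposed to compound or DMSO vehicle for 16 hr at 37 °C, 5% CO2. Genotoxic stress raises ELG1 levels, so increased luciferase signal after ONE-Glo addition and 30 min at room temperature marks hits.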

[18] = target: ATP-dependent 6-phosphofructokinase (Trypanosoma brucei brucei) (UniProt O15648); assay: qHTS Validation Assay to Find Inhibitors of T. brucei phosphofructokinase (AID 485368); conditions: outcome: dose series up to 57.5 µM
How it was run: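 Enzyme reaction in triethanolamine buffer pH 8.0 with 5 mM MgCl2, 0.01% Tween20 and 0.1% BSA; PFK 1.25 nM, F6P 0.5 mM, ATP 0.1 mM, 45 min RT. ADP quantified by ADP-Glo.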

[19] = target: M-phase phosphoprotein 8 (Homo sapiens) (UniProt Q99549); assay: qHTS Validation Assay for Inhibitors for MPP8 Chromodomain Interactions with Methylated Histone Tails (AID 488949); also: nearly all actives have a fitted effect of over 55% in size; also: potency is read from the fitted curve at half-maximal effect
How it was run: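 50 nM MPP8 + 50 nM b-H3K9me3 peptide, PBS pH 7.4/0.01% Tween-20, 30 min RT; + cpd 30 min RT; + AlphaScreen donor/Ni-chelate acceptor beads 10 ug/mL final, 30 min dark; luminescence read.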

[20] = target: D(1A) dopamine receptor (Homo sapiens) (UniProt P21728); assay: HTS Assay for Allosteric Agonists of the Human D1 Dopamine Receptor: Primary Screen for Potentiators (AID 488982)
How it was run: as §1

Measured: Potency

Methanococcus maripaludis chaperonin (MmCpn), sequence (Q6LX38 1-543): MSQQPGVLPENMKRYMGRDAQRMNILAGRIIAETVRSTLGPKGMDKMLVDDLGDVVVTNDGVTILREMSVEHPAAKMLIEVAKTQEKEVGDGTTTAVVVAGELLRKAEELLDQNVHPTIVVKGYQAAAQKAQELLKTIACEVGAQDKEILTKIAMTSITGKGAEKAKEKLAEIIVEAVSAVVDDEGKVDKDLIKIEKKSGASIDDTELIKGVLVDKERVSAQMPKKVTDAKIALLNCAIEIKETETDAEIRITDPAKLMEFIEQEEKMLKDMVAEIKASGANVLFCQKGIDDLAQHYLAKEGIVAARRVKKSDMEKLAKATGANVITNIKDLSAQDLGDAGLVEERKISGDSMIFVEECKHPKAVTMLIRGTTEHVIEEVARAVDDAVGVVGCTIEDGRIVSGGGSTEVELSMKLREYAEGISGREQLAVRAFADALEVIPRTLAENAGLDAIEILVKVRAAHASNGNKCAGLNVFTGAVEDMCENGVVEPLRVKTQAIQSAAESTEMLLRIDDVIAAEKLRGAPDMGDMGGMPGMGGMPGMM
D(1A) dopamine receptor (Homo sapiens), sequence (P21728 whole entry, looked up): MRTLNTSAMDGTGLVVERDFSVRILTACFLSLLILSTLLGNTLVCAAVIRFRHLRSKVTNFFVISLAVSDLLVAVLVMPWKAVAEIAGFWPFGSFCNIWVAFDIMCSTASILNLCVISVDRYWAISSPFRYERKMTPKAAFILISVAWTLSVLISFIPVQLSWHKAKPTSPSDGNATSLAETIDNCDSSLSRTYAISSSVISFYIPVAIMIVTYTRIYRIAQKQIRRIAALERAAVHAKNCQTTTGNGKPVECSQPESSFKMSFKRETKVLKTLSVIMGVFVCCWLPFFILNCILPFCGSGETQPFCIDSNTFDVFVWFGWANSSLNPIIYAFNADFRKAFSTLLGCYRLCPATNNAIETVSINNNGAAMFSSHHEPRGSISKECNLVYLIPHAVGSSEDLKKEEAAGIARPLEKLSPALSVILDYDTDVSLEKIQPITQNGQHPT
Thioredoxin reductase 1, cytoplasmic (Rattus norvegicus), sequence (O89049 whole entry, looked up): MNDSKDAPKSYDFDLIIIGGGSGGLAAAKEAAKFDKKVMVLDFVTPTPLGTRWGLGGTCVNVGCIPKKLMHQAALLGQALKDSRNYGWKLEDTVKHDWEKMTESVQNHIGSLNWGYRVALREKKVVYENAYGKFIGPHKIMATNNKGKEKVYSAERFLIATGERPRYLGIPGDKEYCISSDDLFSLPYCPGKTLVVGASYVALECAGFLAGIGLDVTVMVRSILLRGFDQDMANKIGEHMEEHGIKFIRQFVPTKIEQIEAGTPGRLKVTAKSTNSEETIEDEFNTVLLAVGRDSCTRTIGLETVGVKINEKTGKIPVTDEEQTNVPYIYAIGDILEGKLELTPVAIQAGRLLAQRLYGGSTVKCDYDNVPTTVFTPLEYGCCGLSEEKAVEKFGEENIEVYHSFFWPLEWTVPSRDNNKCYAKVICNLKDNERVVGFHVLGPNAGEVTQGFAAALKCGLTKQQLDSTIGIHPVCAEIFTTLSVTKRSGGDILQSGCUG
Tumor susceptibility gene 101 protein (Homo sapiens), sequence (Q99816 whole entry, looked up, the tested form may be a part): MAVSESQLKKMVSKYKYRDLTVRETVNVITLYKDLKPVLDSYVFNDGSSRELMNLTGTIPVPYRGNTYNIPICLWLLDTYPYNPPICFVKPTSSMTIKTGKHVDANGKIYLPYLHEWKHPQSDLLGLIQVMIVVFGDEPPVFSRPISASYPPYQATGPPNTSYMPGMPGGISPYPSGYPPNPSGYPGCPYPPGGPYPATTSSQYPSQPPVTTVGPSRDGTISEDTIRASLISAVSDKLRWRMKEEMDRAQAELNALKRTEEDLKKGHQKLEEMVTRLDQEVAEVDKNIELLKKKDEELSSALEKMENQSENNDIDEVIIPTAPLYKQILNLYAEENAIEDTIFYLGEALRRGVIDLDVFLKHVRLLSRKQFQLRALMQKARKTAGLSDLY
Transient receptor potential cation channel subfamily V member 1 (Homo sapiens), sequence (Q8NER1 whole entry, looked up): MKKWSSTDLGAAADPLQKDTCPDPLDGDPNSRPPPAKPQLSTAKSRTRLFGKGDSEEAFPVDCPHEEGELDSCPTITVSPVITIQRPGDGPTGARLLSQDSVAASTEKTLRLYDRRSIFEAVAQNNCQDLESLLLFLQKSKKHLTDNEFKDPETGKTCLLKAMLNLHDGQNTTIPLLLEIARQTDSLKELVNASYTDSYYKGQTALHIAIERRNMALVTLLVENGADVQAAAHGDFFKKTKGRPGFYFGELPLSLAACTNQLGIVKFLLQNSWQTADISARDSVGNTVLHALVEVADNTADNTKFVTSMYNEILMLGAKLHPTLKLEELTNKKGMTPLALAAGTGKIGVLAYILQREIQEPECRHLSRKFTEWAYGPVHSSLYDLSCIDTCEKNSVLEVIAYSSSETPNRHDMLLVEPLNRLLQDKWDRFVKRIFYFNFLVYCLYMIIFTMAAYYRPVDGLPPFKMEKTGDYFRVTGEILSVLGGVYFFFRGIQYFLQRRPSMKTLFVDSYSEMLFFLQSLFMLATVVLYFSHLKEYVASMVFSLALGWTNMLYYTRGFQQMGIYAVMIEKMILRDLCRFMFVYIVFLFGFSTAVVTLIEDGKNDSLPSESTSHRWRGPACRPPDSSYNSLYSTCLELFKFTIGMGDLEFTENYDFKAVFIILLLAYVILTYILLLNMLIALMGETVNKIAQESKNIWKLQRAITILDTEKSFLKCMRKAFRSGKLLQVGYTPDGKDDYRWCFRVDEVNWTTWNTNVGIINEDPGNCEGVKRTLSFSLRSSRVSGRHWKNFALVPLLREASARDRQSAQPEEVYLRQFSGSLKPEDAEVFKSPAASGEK
Thyrotropin receptor (Homo sapiens), sequence (P16473 whole entry, looked up): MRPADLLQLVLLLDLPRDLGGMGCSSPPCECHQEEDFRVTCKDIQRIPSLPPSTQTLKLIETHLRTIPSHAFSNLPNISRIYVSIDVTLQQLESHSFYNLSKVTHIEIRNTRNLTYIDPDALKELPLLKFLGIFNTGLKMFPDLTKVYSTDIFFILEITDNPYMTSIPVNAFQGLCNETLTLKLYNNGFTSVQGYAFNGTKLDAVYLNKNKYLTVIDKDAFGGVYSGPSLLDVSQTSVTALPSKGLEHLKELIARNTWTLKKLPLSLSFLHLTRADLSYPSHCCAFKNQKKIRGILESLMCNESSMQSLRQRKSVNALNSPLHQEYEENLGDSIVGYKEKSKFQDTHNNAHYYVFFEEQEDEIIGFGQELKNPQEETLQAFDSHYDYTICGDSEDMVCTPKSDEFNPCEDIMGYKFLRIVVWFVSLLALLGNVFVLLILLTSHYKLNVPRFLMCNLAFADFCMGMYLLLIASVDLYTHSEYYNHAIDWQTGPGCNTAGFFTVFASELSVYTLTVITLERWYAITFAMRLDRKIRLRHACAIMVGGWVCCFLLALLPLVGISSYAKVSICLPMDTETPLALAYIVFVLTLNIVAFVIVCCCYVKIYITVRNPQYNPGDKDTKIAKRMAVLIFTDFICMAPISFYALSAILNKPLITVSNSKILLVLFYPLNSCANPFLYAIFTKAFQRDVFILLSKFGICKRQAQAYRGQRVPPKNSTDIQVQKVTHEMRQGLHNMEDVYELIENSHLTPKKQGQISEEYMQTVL
M-phase phosphoprotein 8 (Homo sapiens), sequence (Q99549 whole entry, looked up): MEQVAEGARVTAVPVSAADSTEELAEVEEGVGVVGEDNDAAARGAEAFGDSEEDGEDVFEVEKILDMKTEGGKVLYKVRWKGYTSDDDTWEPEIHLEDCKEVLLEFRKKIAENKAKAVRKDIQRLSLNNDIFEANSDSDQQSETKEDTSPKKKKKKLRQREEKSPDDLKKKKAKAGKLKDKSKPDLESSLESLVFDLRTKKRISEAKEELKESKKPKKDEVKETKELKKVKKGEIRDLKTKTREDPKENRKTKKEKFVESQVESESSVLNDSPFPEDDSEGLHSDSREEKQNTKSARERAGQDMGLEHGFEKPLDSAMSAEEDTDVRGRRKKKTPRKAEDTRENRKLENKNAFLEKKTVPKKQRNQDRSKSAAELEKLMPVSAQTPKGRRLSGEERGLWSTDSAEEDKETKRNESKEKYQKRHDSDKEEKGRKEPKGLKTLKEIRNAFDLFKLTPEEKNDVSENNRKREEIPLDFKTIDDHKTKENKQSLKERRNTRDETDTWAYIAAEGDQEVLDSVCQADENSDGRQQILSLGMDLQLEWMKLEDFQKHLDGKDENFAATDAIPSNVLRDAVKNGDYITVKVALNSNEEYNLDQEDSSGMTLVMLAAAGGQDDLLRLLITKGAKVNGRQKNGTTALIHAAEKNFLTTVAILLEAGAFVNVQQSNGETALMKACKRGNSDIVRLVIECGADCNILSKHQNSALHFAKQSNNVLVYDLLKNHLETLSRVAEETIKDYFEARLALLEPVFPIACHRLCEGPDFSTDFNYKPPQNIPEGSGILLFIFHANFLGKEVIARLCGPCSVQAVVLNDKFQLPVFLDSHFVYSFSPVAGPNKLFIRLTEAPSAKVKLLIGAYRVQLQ
Chromobox protein homolog 1 (Homo sapiens), sequence (P83916 whole entry, looked up): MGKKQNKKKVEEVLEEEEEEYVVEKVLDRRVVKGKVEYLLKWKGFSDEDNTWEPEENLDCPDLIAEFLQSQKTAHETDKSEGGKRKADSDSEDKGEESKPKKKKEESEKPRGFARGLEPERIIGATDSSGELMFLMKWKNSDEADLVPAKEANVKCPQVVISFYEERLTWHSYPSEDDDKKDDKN
Flap endonuclease 1 (Homo sapiens), sequence (P39748 whole entry, looked up): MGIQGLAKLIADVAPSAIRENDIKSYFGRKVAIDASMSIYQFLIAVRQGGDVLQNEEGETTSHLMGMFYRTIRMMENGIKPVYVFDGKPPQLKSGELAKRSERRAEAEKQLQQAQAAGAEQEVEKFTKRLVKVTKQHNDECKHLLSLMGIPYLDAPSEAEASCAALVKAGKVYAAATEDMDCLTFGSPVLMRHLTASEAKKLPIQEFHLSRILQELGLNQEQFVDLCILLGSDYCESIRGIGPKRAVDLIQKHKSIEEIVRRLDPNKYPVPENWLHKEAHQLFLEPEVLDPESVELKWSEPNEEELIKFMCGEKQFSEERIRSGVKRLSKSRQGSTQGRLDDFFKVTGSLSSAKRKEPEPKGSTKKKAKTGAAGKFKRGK

CCCCNc1cc(C(=O)O)cc(S(N)(=O)=O)c1Oc1ccccc1
not listed: [18] | [19] | [20]
inactive: all other assays above

OC(CN1CCC(Cc2ccc(F)cc2)CC1)c1ccc(Cl)cc1 (configuration not stated)
active: [5] 2.94 µM | [6] 3.29 µM
not listed: [13] | [14] | [15] | [19] | [20]
inactive: all other assays above

O=C1CCC(N2C(=O)c3ccccc3C2=O)C(=O)N1 (configuration not stated)
not listed: [16] | [19] | [20]
inactive: all other assays above

Cc1ccc(N(CC2=NCCN2)c2cccc(O)c2)cc1
not listed: [10] | [15] | [16] | [19] | [20]
inactive: all other assays above

C1COC(NC(C2CC2)C2CC2)=N1
not listed: [5] | [10] | [16] | [19] | [20]
inactive: all other assays above

Cc1[nH]c(=O)c(C#N)cc1-c1ccc2nccn2c1
not listed: [18] | [19] | [20]
inactive: all other assays above

NC[C@H](O)c1ccc(O)c(O)c1
active: [9] 2.12 µM | [14] 2.24 µM | [15] 2 µM
not listed: [8] | [13] | [16] | [18] | [19] | [20]
inactive: all other assays above

Nc1nc2c(ncn2COCCO)c(=O)[nH]1
not listed: [7] | [9] | [12] | [20]
inactive: all other assays above

CCCC(CCC)C(=O)O
not listed: [19]
inactive: all other assays above

O=NN(CCCl)C(=O)NCCCl
not listed: [16] | [19]
inactive: all other assays above

NCCCC(N)(C(=O)O)C(F)F (configuration not stated)
not listed: [10] | [20]
inactive: all other assays above

CC(C[N+](C)(C)C)OC(N)=O (configuration not stated)
not listed: [13] | [19]
inactive: all other assays above

Clc1cccc(Cl)c1NC1=NCCN1
not listed: [16] | [20]
inactive: all other assays above

N[C@@H]1CONC1=O
not listed: [10] | [18] | [19] | [20]
inactive: all other assays above

CN1CCN(CCCN2c3ccccc3Sc3ccc(C(F)(F)F)cc32)CC1
active: [6] 9.28 µM | [10] 31.6 µM
not listed: [3] | [5] | [12] | [15] | [19] | [20]
inactive: all other assays above

CC(C)(Sc1ccc(CCN(CCCCC2CCCCC2)C(=O)NC2CCCCC2)cc1)C(=O)O
active: [1] 26.7 µM | [10] 56.2 µM | [14] 11.2 µM
56.2 µM (active) and inactive: [19]
not listed: [3] | [15] | [16] | [18] | [20]
inactive: all other assays above

Reference: PubChem BioAssay (NCATS)
